The panel holds about 83,000 compounds, 20% with a hit somewhere; the sample as a whole holds those more often.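 Each cell line was grown in a 96-well plate and treated with one concentration of compound for 48 hours. Values below 10 were considered active.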 Unmarked numbers belong to inactive results. Active and inactive are the calls of the source.

For the assay, the system named is HL-60(TB) leukemia. As to the kind of experiment: NCI-60 one-dose screen, 48 h (100 = growth as untreated, 0 = no growth, -100 = all killed). To be noted: 10 µM unless noted.
For `Cc1ccccc1Nc1nc(SC(C)C)nc(-c2ccccc2)c1C#N`, the growth was 94.1%.
With `CN1CCN(Cc2ccc(NC(=O)c3cncc(C#Cc4cnc5ccc(OCC6(C)COC6)nn45)c3)cc2C(F)(F)F)CC1` the figure was -27.6% (active).
For `O=S(=O)(NCCNc1nccc(-n2cnc3ccccc32)n1)c1ccc(C(F)(F)F)cc1`, the growth is 73.8%.
The same measure for `N#Cc1c(-c2cccs2)cc(-c2cnccn2)nc1SCC(=O)N/N=C/c1ccccc1`: 110%; for `COc1cc2cc(Oc3ccc(NC(=O)Nc4ccc(F)c(C(F)(F)F)c4)cc3)c(C)nc2cc1OCCN(C)C`: 94.3%.
Turning to `CCCCCCCCNC(=O)c1ccc(Cn2c(CCCC)nc3c(N)nc4ccccc4c32)cc1`, the growth is -57.6% (active).
The same measure for `O=S(=O)(Nc1cccc2ccccc12)c1ccc(-c2cnc(C3CC3)o2)cc1`: -16.2% (active); for `COc1cc(OC)c(/C=C/S(=O)(=O)Cc2ccc(OC)c(NCC(=O)NO)c2)c(OC)c1`: -13.5% (active); for `Cc1ccccc1N1CCN(C2=C(Cl)C(=O)c3ncccc3C2=O)CC1`: 4.21% (active).
In the case of `C/C(=N\NC(N)=S)c1nnn(-c2ccc([N+](=O)[O-])cc2)c1C`, the growth was 105%.
With `O=[N+]([O-])c1ccc(NC(=S)NNC(=S)Nc2ccc(Br)cc2)cc1` the figure was 93.1%; with `O=S(=O)(Oc1ccc(-c2cn3ccoc3n2)cc1)c1cccc(C(F)(F)F)c1`, 105%; with `Cc1ccc(/C=C/CC(=O)Nc2ccc(C(=O)Nc3ccc(F)cc3N)nc2)cn1`, -19.6% (active).
With `CC(=O)N1N=C(c2cccc(-n3cccc3)c2)CC1c1cccc(F)c1` (stereo not given) the figure was 108%; with `O=C(CSc1nc2ccccc2c(=O)n1-c1ccccc1)N/N=C/c1ccc(Oc2ccc(Cl)cc2)cc1`, 106%.
Regarding `CCOC(=O)c1c(Nc2ccccc2)nn2c(-c3ccc(OC)c(OC)c3)ccnc12`, the growth is 43.3%.
The same measure for `Cc1cc2ncc(-c3cc4ccccc4c(N4CCN(C)CC4)n3)nc2cc1C`: -31.9% (active); for `CNC1CCc2c(sc(NC(=O)c3ccc(C(C)(C)C)cc3)c2C(N)=O)C1` (stereo not given): -69.3% (active).
As to `COc1ccc(Cn2cc3c(c2-c2ccccc2)CCCc2cnoc2-3)cc1[N+](=O)[O-]`, the growth is 27%.
On to `CCCCc1nc2c(N)nc3ccccc3c2n1Cc1cccc(CN)c1`, for which the growth was 11.9%.
Turning to `COc1cc(/C=N/Nc2ccnc3cc(Cl)ccc23)cc(OC)c1O`, the growth is -44.6% (active).
With `O=C(NNc1nc2cc(F)ccc2n2cncc12)c1cnccn1` the figure was 10.8%; with `O=C(CCCCCCN1CC(=O)N2[C@@H](C3CC3)c3[nH]c4ccccc4c3C[C@H]2C1=O)NO`, 31.8%.
With `O=C(O)c1ccc(-n2c(=O)n(-c3cccc(C(F)(F)F)c3)c(=O)c3cc(-c4ccc(F)cc4F)ccc32)cc1` the figure was -41.4% (active); with `CNC(=O)c1cc(-c2ccc(NC(=O)Nc3ccc(N4CCOCC4)c(C(F)(F)F)c3)cc2)nc2cccnc12`, 25.2%; with `CS(=O)(=O)c1ccc2c(c1)c1c(n2Cc2ccc(Cl)cc2)CCCC1`, 70.5%.
With `COc1c(N2CC3CCCNC3C2)c(F)cc2c(=O)c(C(=O)N/N=C/c3ccc(F)cc3)cn(C3CC3)c12` (stereo not given) the figure was 72.8%; with `Cc1ccc2c(n1)C(=O)C(Cl)=C(Nc1ccc(C(=O)OC(C)(C)C)cc1)C2=O`, 4.87% [9.25 µM] (active).
Consider `COc1cccc(OC)c1-c1nnn(C)c1C(=S)N1CCN(c2ccc([N+](=O)[O-])cc2Cl)CC1`, for which the growth was 44.3%.
Take `Nc1cc(C(=O)N/N=C\c2ccc(OC(F)F)c(OC3CCCC3)c2)nn1CC(O)c1ccccc1` (stereo not given): the growth is 91.3%.
Take `O=C1Nc2cc(Cl)ccc2/C1=C\c1ccc(OCc2ccccc2)cc1`: the growth is 113%.
Consider `O=C(N/N=C/c1ccc[nH]1)c1[nH]c2ccc(Br)cc2c1-c1ccccc1`, for which the growth was -39.1% (active).
With `O=C(CN1CCN(c2cc(=O)[nH]c3ccc(F)cc23)CC1)N(c1ccccc1)c1ccccc1` the figure was 106%; with `CCCCCc1ccc(S(=O)(=O)Nc2cccc(-c3csc(NC(=O)CN4CCN(C)CC4)n3)c2)cc1`, 35.8%; with `c1cc(-c2nc3ccc4[nH]ncc4c3c3c2CCCC3)[nH]n1`, 80.8%.
With `COc1ccc(Cn2cc3c(c2-c2cc(OC)c(OC)c(OC)c2)CCCc2cnoc2-3)cc1N`, the growth is -9.82% (active).
Take `COc1ccc(/C=N/NC2=NC3C(S2)N(C)C(=O)N3C)cc1` (stereo not given): the growth is -28.8% (active).
As to `CN1CCN(c2nc(-c3csc(-c4ccccc4)n3)cc3ccccc23)CC1`, the growth is 6.57% (active).
Regarding `Cc1nc(-c2cc3ccccc3oc2=O)ccc1C(=O)/C=C/c1ccc(Cl)c(Cl)c1`, the growth is 97.9%.
As for `CSc1ccc(C(=NNS(=O)(=O)c2ccc(C)cc2)c2ccc(Cl)cc2)cc1`, the growth was 97.1%.

The values above are taken from PubChem BioAssay (NCI).
